The values that follow come from PubChem BioAssay (NCATS).

Inconclusive results are not listed. Active and inactive are the calls of the source. Calls follow the shape of the dose curve; as a rule, active = well fitted cell-killing curve with a large enough effect; inconclusive = small, poorly fitted or top-dose-only effect, or effect the other way; inactive = no such curve, though single readings can be large or run the other way.
Also: nearly all actives have a fitted effect of over 35% in size.
Potency is read from the fitted curve at half-maximal effect.

A short description of one experiment: Quantitative highthroughput screen to assess conditional lethalithy of SEM cells grown in Human Plasma-Like Medium with dialyzed fetal bovine serum (HPLM+ds) (AID 1963882). The settings on record: SEM B-ALL cells in HPLM+ds, CellTiter-Glo viability, 48 h; series mostly up to 45.8 µM. An outline of the steps:
(§1)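 Each medium arm—HPLM with 10% dialyzed FBS, or RPMI1640 with 5 mM glucose and 10% untreated or dialyzed FBS—was screened against an 11-point, 3-fold compound titration for 48 h at 37 °C, with CellTiter-Glo luminescence as endpoint.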
With `CC(=O)OCCN1C(=O)c2c(C)nc3ccc(S(=O)(=O)N4CCOCC4)cc3c2C1=O`, the Potency result is “inactive”. Still for that read-out and setting: the value for `Cc1ccc(C(=O)N(CCCN)[C@@H](c2oc3cc(Cl)ccc3c(=O)c2Cc2ccccc2)C(C)C)cc1` was “inactive”. For the compound `COc1cc(C(C)C)c2c(c1)S(=O)(=O)N(COc1cc(=O)n3cccc(OCCN4CCCCC4)c3n1)C2=O`, the Potency result is “inactive”. Same read-out and setting: the value for `CC1(C)[C@H](C(=O)O)N2C(=O)C[C@H]2S1(=O)=O` was “inactive”; that for `COc1cc2c(cc1-c1c(C)noc1C)ncc1[nH]c(=O)n([C@H](C)c3ccccn3)c12` was 1.87 µM (active). Still for that read-out and setting: with `CCOc1cc(N2CCC(O)CC2)ccc1Nc1ncc2c(n1)N(C)c1ccccc1C(=O)N2C` the figure was 20.9 µM (active); with `NCC(=O)Nc1ccc(-n2nc(C(F)(F)F)cc2-c2ccc3c(ccc4ccccc43)c2)cc1`, “inactive”; with `CN(C)c1ccc(C(=O)NCCCCCCC(=O)NO)cc1`, 1.32 µM (active). As for `Cc1cccc(-c2[nH]c(C(C)(C)C)nc2-c2ccc3nccnc3c2)n1`, the Potency is 23.5 µM (active).

Take `Nc1ccc(C(=O)Nc2cccc(-c3nc(N4CCOCC4)c4oc5ncccc5c4n3)c2)cn1`: the Potency was 20.9 µM (active). Still for that read-out and setting: with `CN1CCN(c2ncc(-c3cc(Cl)cc(Cl)c3Cl)c(N)n2)CC1` the entry was “inactive”; with `N#Cc1c(NC(=O)c2cccc3ccccc23)sc2c1CCCC2`, 0.469 µM (active). As to `CC1=C[C@@H]2[C@@H]([C@@H](O)C[C@@]3(C)[C@H]2C[C@@H](C)[C@]3(O)C(=O)CO)[C@@]2(C)Cc3cnn(-c4ccccc4)c3C=C12`, the Potency was 0.0372 µM (active). Same read-out and setting: with `Cc1cnc(C(=O)NCCc2ccc(S(=O)(=O)NC(=O)NC3CCCCC3)cc2)cn1` the entry was “inactive”.

Turning to `COc1cc2ncnc(Nc3ccc(F)c(Cl)c3)c2cc1OCCCN1CCOCC1`, the Potency is 38.2 µM (active).

A further experiment can be described thus: Quantitative highthroughput screen to assess conditional lethalithy of SEM cells grown in RPMI1640 with unreated serum (RPMI+s) (AID 1963883). The settings on record: SEM B-ALL cells, CellTiter-Glo viability, 48 h; series mostly up to 45.8 µM. The procedure, abridged: as §1
On the technique in general: In ATP-based viability assays light output follows the ATP content of the culture.
Consider `C=CC(=O)Nc1cccc(Oc2nc(Nc3ccc(N4CCN(C)CC4)cc3OC)ncc2Cl)c1`, for which the Potency is 3.72 µM (active).

Consider `CC(=O)OCCN1C(=O)c2c(C)nc3ccc(S(=O)(=O)N4CCOCC4)cc3c2C1=O`, for which the Potency result is “inactive”. For `Cc1ccc(C(=O)N(CCCN)[C@@H](c2oc3cc(Cl)ccc3c(=O)c2Cc2ccccc2)C(C)C)cc1`, the Potency entry was “inactive”.

Regarding `NC1(C(=O)N[C@@H](CCO)c2ccc(Cl)cc2)CCN(c2ncnc3[nH]ccc23)CC1`, the Potency was 3.32 µM (active). For `COc1cc(C(C)C)c2c(c1)S(=O)(=O)N(COc1cc(=O)n3cccc(OCCN4CCCCC4)c3n1)C2=O`, the Potency result was “inactive”. Still for that read-out and setting: the value for `CC1(C)[C@H](C(=O)O)N2C(=O)C[C@H]2S1(=O)=O` was “inactive”; that for `COc1cc2c(cc1-c1c(C)noc1C)ncc1[nH]c(=O)n([C@H](C)c3ccccn3)c12` was 1.87 µM (active).

Consider `CN1CCC(=C2c3ccccc3CCc3sccc32)CC1`, for which the Potency result was “inactive”.

`CCOc1cc(N2CCC(O)CC2)ccc1Nc1ncc2c(n1)N(C)c1ccccc1C(=O)N2C`: the Potency was 16.6 µM (active). As for `CCOc1ccc(Nc2nc(-c3c(C)nc4ccccn34)cs2)cc1`, the Potency is 0.0469 µM (active). Still for that read-out and setting: with `c1cncc(CN2CCC(n3ncc4c(N5CCOCC5)nc(-c5ccc6[nH]ccc6c5)nc43)CC2)c1` the figure was 14.8 µM (active); with `NCC(=O)Nc1ccc(-n2nc(C(F)(F)F)cc2-c2ccc3c(ccc4ccccc43)c2)cc1`, “inactive”. On the same count and under the same terms, with `CN(C)c1ccc(C(=O)NCCCCCCC(=O)NO)cc1` the figure was 1.32 µM (active); with `CCc1nc(N)nc(N)c1-c1ccc(Cl)cc1`, “inactive”. For `Cc1cccc(-c2[nH]c(C(C)(C)C)nc2-c2ccc3nccnc3c2)n1`, the Potency was 20.9 µM (active). For the compound `Nc1ccc(C(=O)Nc2cccc(-c3nc(N4CCOCC4)c4oc5ncccc5c4n3)c2)cn1`, the Potency is 18.7 µM (active). Same read-out and setting: the value for `CN1CCN(c2ncc(-c3cc(Cl)cc(Cl)c3Cl)c(N)n2)CC1` was “inactive”. Still for that read-out and setting: with `CC(C)Nc1cc(-c2c[nH]c(C(=O)N[C@H](CO)c3cccc(Cl)c3)c2)c(Cl)cn1` the figure was 18.6 µM (active); with `N#Cc1c(NC(=O)c2cccc3ccccc23)sc2c1CCCC2`, 0.418 µM (active); with `Cc1cnc(C(=O)NCCc2ccc(S(=O)(=O)NC(=O)NC3CCCCC3)cc2)cn1`, “inactive”. On the same count and under the same terms, with `Cc1cc(C(=O)N2CCN(c3cccc(Cl)c3)CC2)n(-c2ccccc2)n1` the figure was 2.64 µM (active). For the compound `COc1cc2ncnc(Nc3ccc(F)c(Cl)c3)c2cc1OCCCN1CCOCC1`, the Potency was 42.9 µM (active).

In the case of `Cc1ccc(S(=O)(=O)OCC(=O)Nc2ccc(C(=O)O)c(O)c2)cc1`, the Potency is 16.6 µM (active). As for `O=C(c1ccc(OCCN2CCCCC2)cc1)c1c(-c2ccc(O)cc2)sc2cc(O)ccc12`, the Potency entry was “inactive”. On the same count and under the same terms, with `CCC[C@H](N[C@@H](C)C(=O)N1[C@@H]2CCCC[C@H]2C[C@H]1C(=O)O)C(=O)OCC` the entry was “inactive”; with `CNC(=O)Nc1ccc(-c2nc(N3CC4CCC(C3)O4)c3cnn(C4CCC5(CC4)OCCO5)c3n2)cc1`, 0.0418 µM (active).
